Test results taken from PubChem BioAssay AID588405 (Sanford-Burnham Center for Chemical Genomics, 2011).
The whole screen tested about 360,000 compounds, of which about 6,200 (1.7%) were called active. This is one part of a sample in which actives are shown more often than they occur. Values without a mark were called inactive.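 The calls were made as follows: active = inhibition of at least 50% at 20 µM; inactive = the rest.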

experiment: inhibition of PEG-3 promoter activity – cell-based, HeLa, luciferase luminescence, primary screen (AID 588405); settings: HeLa PEG-Prom luciferase reporter, overnight, at 20 µM, stronger effect = higher value

Row | Compound | inhibition
1 | CC(C)C1CC2=C(C(=O)OC(C)(C)O2)C(c2ccc(F)cc2)O1 (configuration not stated) | 4.49%
2 | Cc1ccccc1S(=O)(=O)NC(=O)C1(C)CCN1C(=O)Cc1ccc(Cl)cc1Cl (configuration not stated) | 3.83%
3 | Cc1nc2ccccc2nc(C)c1=NOCc1ccc(Cl)cc1Cl | 29.6%
4 | CC(=O)Nc1ccc(CNc2nc(NCCN(C)C)nc3cc(-c4ccccc4)sc23)cc1 | 97.3% (active)
5 | O=C(Nc1ccc(F)cc1)c1ccc(S(=O)(=O)NCc2cccnc2)cc1 | -20.7%
6 | CCOC(=O)/C(=C\c1ccc([N+](=O)[O-])cc1)C(=O)c1cc(C(C)=O)c(Nc2ccccc2)s1 | 106% (active)
7 | Cc1ccc(N(Cc2cc(=O)[nH]c3ccccc23)C(=O)CCl)cc1 | 106% (active)
8 | OC[C@@H]1CN(Cc2ccc(-c3ccccc3)cc2)C[C@H](n2cnc3c(NC4CCCC4)ncnc32)O1 | 19.6%
9 | O=C(Cc1ccc(-n2c(=O)[nH]c3ccccc3c2=O)cc1)N1CCN(c2cccc(Cl)c2)CC1 | 9.68%
10 | Cc1cc(C)nc(SC(C)C(=O)N/N=C/c2cccs2)n1 (configuration not stated) | 2.36%
11 | O=C(c1cc(C2CCCCN2S(=O)(=O)c2ccccc2)on1)N1CCOCC1 (configuration not stated) | 1.6%
12 | N#Cc1cccc(NC(=O)c2cc(C3CCCCN3C(=O)CCc3ccccc3)on2)c1 (configuration not stated) | 23.6%
13 | COc1ccc(NC(=O)C(Br)C(C)C)cc1 (configuration not stated) | -6.38%
14 | CCc1ccc(C2N3CC4([N+](=O)[O-])CN2CC([N+](=O)[O-])(C3)C4(C)C)cc1 (configuration not stated) | 27.3%
15 | CC1(C)Cc2nc3sc4c(SCC(=O)NC(c5ccccc5)c5ccccc5)ncnc4c3cc2CO1 | -23%
16 | COc1ccc(C2=NN(C(=O)CCC(=O)O)C(c3cccs3)C2)cc1OC (configuration not stated) | 9.5%
17 | CCN(CC)S(=O)(=O)c1ccc(NC(=O)c2cnc(C)cn2)cc1 | -6.33%
18 | CCCNC(=O)c1cc(C2CCCN(C(=O)c3ccc4c(c3)CCO4)C2)on1 (configuration not stated) | 11%
19 | NC(Cc1ccc(F)cc1)c1csc(Nc2nncc3ccccc23)n1 (configuration not stated) | 103% (active)
20 | O=C(NCCN1CCOCC1)c1ccccc1N1C(=O)[C@@H]2Cc3c([nH]c4ccccc34)C(c3cccc(Cl)c3)N2C1=O (some centres not stated) | 20.3%
21 | COc1ccc(S(=O)(=O)N(C)C[C@H]2Oc3c(NC(=O)Nc4ccc5c(c4)OCO5)cccc3C(=O)N([C@H](C)CO)C[C@@H]2C)cc1 | -2.6%
22 | COC(c1ccccc1)(c1ccccc1)C(Oc1nc(C)cc(C)n1)C(=O)O (configuration not stated) | 19%
23 | CC(C)(C)C(=O)N(Cc1ccccc1)c1ccccn1 | -2.77%

Row | Compound | inhibition
24 | COc1ccc(CNC(=O)c2ccc(-c3cccnc3)c3ccoc23)cc1OC | 10.8%
25 | CC(O)(c1cccc(F)c1)c1nc(-c2ccc3c(c2)OCO3)cs1 (configuration not stated) | -65.7%
26 | CC(=O)NN=C(C)c1ccc(NC(=O)C2CC2)cc1 | -1.94%
27 | COc1cc2[nH]c(=S)n(Cc3ccc(F)cc3)c(=O)c2cc1OC | 13.7%
28 | O=[N+]([O-])c1cc(S(=O)(=O)Nc2cccc(Cl)c2)ccc1N=Nc1c(O)[nH]c2ccccc12 | 65.1% (active)
29 | COc1ccc(-c2oc3ncn(Cc4ccco4)c(=N)c3c2-c2ccc(OC)cc2)cc1 | 9.27%
30 | O=[N+]([O-])/C(N=Nc1ccccc1)=N\Nc1ccccc1 | -2.71%
31 | CCCNC(=O)C1(C)CCN(Cc2ccc(Cl)c(Cl)c2)C1 (configuration not stated) | 1.28%
32 | CCN(CC)CCCNC(=S)N(CCO)Cc1cc2cc3c(cc2[nH]c1=O)OCO3 | 5.64%
33 | O=c1cc(CN2CCCCCCC2)c2c(ccc3ccccc32)o1 | 9.42%
34 | CCOC(=O)c1c(C)[nH]c(C)c1S(=O)(=O)NCCCc1ccco1 | -7.04%
35 | CC1(C(=O)NS(=O)(=O)c2ccc(C#N)cc2)CCN1C(=O)c1ccc(C2CCCCC2)cc1 (configuration not stated) | -8.94%
36 | CCOC(=O)N1CCC(NC(=O)c2ccc3nc(N4CCOCC4)sc3c2)CC1 | 16.9%
37 | CC(=O)Nc1ccc(Nc2c([N+](=O)[O-])cc(S(C)(=O)=O)cc2[N+](=O)[O-])cc1 | 3.04%
38 | CC(C)CC(N=C1NC(C)(C)Cc2ccccc21)C(=O)O (configuration not stated) | 0.64%
39 | COc1cc(CCN=Cc2ccccc2O)c([N+](=O)[O-])cc1OC | -5.6%
40 | CC(=O)c1cccc(-c2cnc3c(NC=O)cc(-c4cccc(C(=O)N(C)C)c4)cn23)c1 | 33.8%
41 | CCOC(=O)c1sc(C)c2c1NC(C)(c1cccc3ccccc13)NC2=O (configuration not stated) | 34.8%
42 | Cc1ccccc1C(CC(=O)c1cccs1)C(C#N)C#N (configuration not stated) | 98.4% (active)
43 | CCCS(=O)(=O)NC(=O)C1(C)CCCN(C(=O)c2ccnc(Cl)c2)C1 (configuration not stated) | -1.18%
44 | COc1ccc(S(=O)(=O)N2CCCCC2)cc1NC(=O)c1cc([N+](=O)[O-])ccc1N1CCOCC1 | 13.5%
45 | CNC(=O)C1CC(=O)N(Cc2ccc3c(c2)OCO3)C(=Nc2ccc(F)cc2)S1 (configuration not stated) | -64.3%
46 | CCCC[C@@H]1CN=C(N)N1CCCC | 6.54%

Row | Compound | inhibition
47 | CCCNC(=O)C1(C)CCCN(Cc2cccc(C(F)(F)F)c2)C1 (configuration not stated) | 2.53%
48 | COc1ccc(OC)c(C(O)c2ncc(-c3cccc(C(F)(F)F)c3)[nH]2)c1 (configuration not stated) | 1.51%
49 | CCOc1ccc(CCN2C(=S)N([C@@H](CC(C)C)CN3CCC[C@@H]3CN3C(=S)NC[C@@H]3Cc3ccc(O)cc3)C[C@@H]2Cc2ccc(O)cc2)cc1 | 14.3%
50 | CCN(CC)CCC(c1ccc2c(c1)OCO2)c1c(OC)cc(OC)c2c(-c3ccccc3)cc(=O)oc12 (configuration not stated) | 56.4% (active)
51 | CCOC(=O)C1CCCN(C(=O)c2cccc3ccccc23)CC1 (configuration not stated) | 10.3%
52 | CS(=O)(=O)N1CCC(C(=O)N2CCN(c3ccccc3)CC2)CC1 | 8.23%
53 | CC1CC(C)CN(CC(=O)N2c3ccccc3CCc3ccccc32)C1 (configuration not stated) | 9.54%
54 | COc1ccc(C(CCN(Cc2ccc(OC)c(OC)c2)C(=O)CCl)c2ccccc2)cc1 (configuration not stated) | 105% (active)
55 | Cc1cc2oc(=O)cc(CN3CCN(S(=O)(=O)c4cccs4)CC3)c2cc1C(C)C | 51.9% (active)
56 | Fc1ccccc1COc1ccccc1CNCc1ccncc1 | 18.9%
57 | CCCS(=O)(=O)NC(=O)C1(C)CCCN(C(=O)c2cccs2)C1 (configuration not stated) | 12.1%
58 | CCOCCC(=O)Nc1ccc2c(c1)c(=O)n(C)n2-c1ccc2ccccc2c1 | -14.8%
59 | COc1cc(C(=O)NNC(=O)c2ccc(S(=O)(=O)N3CCCCC3)cc2)cc(OC)c1OC | 3.84%
60 | NC(=O)CSc1nnc(NC(=O)c2ccc(Br)o2)s1 | -5.94%
61 | O=CNc1cc(-c2ccc(C(=O)N3CCOCC3)cc2)cn2c(-c3ccc(F)cc3)cnc12 | 38.7%
62 | O=C(NCc1cccnc1)c1ccc2nc([C@@H]3O[C@H](CO)[C@H](O)[C@H](O)[C@H]3O)[nH]c2c1 | 15.8%
63 | COc1ccccc1-c1c(C#N)c(N)nc2c1CCC2 | 8.52%
64 | CN1OC[C@@H]2CN(C(=O)C(C)(C)C)[C@H](c3ccc(-n4ccnc4)cc3)C[C@@H]21 | -4.85%
65 | O=C(C[C@H]1C[C@H](C(=O)N2CCOCC2)[C@@]2(CCC3CCCC3)c3[nH]c4ccc(Cl)cc4c3CCN2C1=O)NCc1ccco1 | 61.1% (active)
66 | O=C(NCc1cccnc1)c1cc(C2CCCN(C(=O)CCCc3ccccc3)C2)on1 (configuration not stated) | -7.2%
67 | CCOc1c2ccc(C(=O)NCc3ccc4c(c3)OCO4)cc2nn1C | -10.3%
68 | Cn1c(=O)[nH]c(=O)c2c1nc(N1CCN(C(c3ccccc3)c3ccccc3)CC1)n2CCO | 74.6% (active)
69 | Cc1ccc(-c2nc3ccccc3[nH]2)cc1NC(=O)c1sc2ccccc2c1Cl | 50.7% (active)

Row | Compound | inhibition
70 | CC(=O)N1C[C@@H](CO)[C@@H](N(C)C(=O)c2ccco2)C[C@H]1c1ccccc1 | -9.39%
71 | COc1ccc(NC(=O)c2sc(N3CCOCC3)nc2-c2ccccc2)c(OC)c1 | 20.4%
72 | CCC(C)(C)c1ccc(Oc2ccc(NC(=O)COC(=O)C3=COCCO3)cc2)cc1 | 11.8%
73 | CCOC(=O)N1CCN(C(=O)c2nn(-c3ccc(C)cc3)c(=O)c3c2c2ccccc2n3C)CC1 | 58.2% (active)
74 | O=C(CN1C(=O)c2ccccc2S1(=O)=O)N1CCc2ccccc21 | 94.5% (active)
75 | CCN(CC)S(=O)(=O)c1ccc(NC(=O)c2cccnc2Cl)c(NC(=O)c2cccnc2Cl)c1 | 104% (active)
76 | O=C(Nc1ccc(S(=O)(=O)N2CCOCC2)cc1)C1CCN(S(=O)(=O)c2ccc(Cl)cc2)CC1 | 20.9%
77 | Cc1ccc(CS(=O)Cc2ccc(C(=O)N3CCOCC3)o2)cc1 (configuration not stated) | 11.9%
78 | COCCSc1nnc(NC(=O)c2cc(OC)c(OC)cc2[N+](=O)[O-])s1 | 7.25%
79 | Cc1ccc(C)c(OCCC(=O)Nc2cccc(S(=O)(=O)N3CCCC3)c2)c1 | 21.3%
80 | CCCNC(=O)c1cc(C2CCCCN2S(=O)(=O)c2ccc(C#N)cc2)on1 (configuration not stated) | -6.28%
81 | CC[C@@H]1Cc2cc(O)ccc2C2=C1c1ccc(O)cc1C[C@H]2CC | 64.8% (active)
82 | COc1ccc(CN(Cc2ccc(OC)cc2)C(=O)c2cccs2)cc1 | 0.72%
83 | O=C(Nc1cccc(-c2cccc(Cl)c2)c1)C1CCN(C2CCC2)CC1 | 53.2% (active)
84 | NCCCCC(C(=O)O)N(C(=O)OCc1ccccc1)C(=O)OCc1ccccc1 (configuration not stated) | 5.74%
85 | CCCc1cc(=O)n2[nH]c(C)c(-c3ccc(Cl)cc3)c2n1 | 61.5% (active)
86 | NC1=C([N+](=O)[O-])C(c2ccccc2)C2=C(CCCC2=O)O1 (configuration not stated) | 9.24%
87 | CC1CC(C)CN(CCOc2cccc3ccccc23)C1 (configuration not stated) | -6.14%
88 | COc1ccc(S(=O)(=O)NC(=O)C2(C)CCN2C(=O)COc2ccc(Cl)cc2)cc1 (configuration not stated) | 0.32%
89 | COC(=O)[C@H](CCSC)NC(=O)Nc1ccc(OC)cc1 | 10.2%
90 | CCOC(=O)c1ccc(NC(=O)Cc2cccs2)cc1 | -222%
91 | CN(CCO)c1ccc(/C=N/Nc2nncc3ccccc23)cc1 | 63.9% (active)
92 | CN(C)C(=O)c1cccc(-c2cnc3sc(NCc4ccc5c(c4)OCO5)nn23)c1 | 50.3% (active)
